Assay results from PubChem BioAssay (NCATS).
Several values for one entry are separate records, joined by “and”; a condition that tells them apart may be missing. Equal entries are not always repeated. Results filed as inconclusive are left out. Activity calls are given as the source filed them. Unless noted, the call rests on the fitted dose curve; in most records, active means well fitted curve in the direction sought with a large enough effect; inconclusive means small, poorly fitted or top-dose-only effect, or another doubt; inactive means no such curve, though single readings can be large; an effect the other way counts as inactive or inconclusive.

What was measured:
[1] = Counterscreen qHTS for small molecule stabilizers of the endoplasmic reticulum resident proteome: GLuc-NoTag assay (AID 1508627);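 further: series mostly up to about 76 µM; 0% = thapsigargin alone and -100% = DMSO vehicle control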
Summary of the method: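 Counterscreen line: SH-SY5Y-GLuc-NoTag. Seed, 5 h; compound, 19 h; thapsigargin 100 nM, 4 h; 37C/5% CO2. Readout: secreted GLuc luminescence, coelenterazine 0.07x final, no lysis.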

[2] = Cell Viability qHTS for small molecule stabilizers of the endoplasmic reticulum resident proteome (AID 1508629); conditions: cell viability counter-screen, 100 nM thapsigargin for final 4 h;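 further: human SH-SY5Y neuroblastoma cells carrying the GLuc-SERCaMP reporter; compound exposure about 46 h in total before the viability read; on the % scale 0 is the no-effect control and ±100 the full control effect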
[3] = A High-Content qHTS Against Drug Library for the Identification of Small Molecules that Inhibit DYT1 Early Onset Primary Dystonia-Associated Cell Pathology (AID 1645839; calls by dose curve; further: series mostly up to about 46 µM)
Summary of the method: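 Cells were seeded and left for 24 h, then dosed with compound alongside tetracycline induction of mutant EGFP-TorsinA. They were incubated for 48 h, fixed in 4% paraformaldehyde, permeabilized and imaged for mislocalization (%pathology) and cell count.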

[4] = Primary qHTS for inhibitors of La Crosse Virus (LACV) - induced cell death in SH-SY5Y cells (AID 1508616);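 further: top concentration of the series differs between compounds; 0% = infected DMSO wells and 100% = uninfected DMSO wells; higher means more rescue of cells from virus-induced death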
Summary of the method: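 SH-SY5Y, 6000 cells/well; cpd via pin tool in DMSO; LACV 0.01 MOI; 6 d 37C 5% CO2; ATPLite, 5 min RT; luminescence normalized to ±virus DMSO controls.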

[5] = molecular target: Calcium and integrin-binding protein 1 (Homo sapiens) (UniProt Q99828); experiment: Primary qHTS for Identification of Calcium Integrin Binding Protein 1 (CIB1) Competitor (AID 1508620);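 further: GST tagged CIB1 binding a fluorescein labelled alphaIIb integrin peptide tracer; top concentration of the series differs between compounds; on the % scale 0 is the no-effect control and ±100 the full control effect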
Summary of the method: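 Fluorescence polarization competition: GST-tagged CIB1 (1 uM final) preincubated with compound 15 min at room temperature, then FITC-labelled alphaIIb peptide (100 nM final) added. After 15 min at room temperature, polarization read at Ex 480/Em 540.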

[6] = Confirmatory qHTS for small molecule stabilizers of the endoplasmic reticulum resident proteome: Secreted ER Calcium Modulated Protein (SERCaMP) assay (AID 1508628); further: nearly all actives have a fitted effect of over 40% in size; further: potency means the concentration at half of the fitted maximal effect
Summary of the method: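 Reporter secretion upon ER calcium depletion (100 nM thapsigargin, 4 h, 37C) is measured as medium luminescence with coelenterazine, after 16 h compound pretreatment of SH-SY5Y-GLuc-SERCaMP cells; primary at three concentrations up to 38.3 uM, follow-up at 11 (up to 76.6 uM).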

[7] = Primary qHTS for small molecule stabilizers of the endoplasmic reticulum resident proteome: Secreted ER Calcium Modulated Protein (SERCaMP) assay (AID 1508630); further: on the % scale 0 is the no-effect control and ±100 the full control effect
Summary of the method: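 The SH-SY5Y reporter protocol was run at 3 concentrations up to 38.3 uM (primary) or 11 concentrations (follow-up): 16 h compound, 100 nM thapsigargin for 4 h, then extracellular luciferase luminescence.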

Chain of Calcium and integrin-binding protein 1 (Homo sapiens) (Q99828 whole entry, looked up): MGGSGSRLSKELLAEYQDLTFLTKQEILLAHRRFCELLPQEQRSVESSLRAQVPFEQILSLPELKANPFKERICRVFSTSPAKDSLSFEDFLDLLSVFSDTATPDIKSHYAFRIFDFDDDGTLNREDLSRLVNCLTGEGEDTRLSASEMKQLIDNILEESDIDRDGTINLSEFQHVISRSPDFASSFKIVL

O=C1NC(c2cccc([N+](=O)[O-])c2)=CCN1c1ccccc1O
inactive: Potency [1] | max response [2] 23.5% and 15.8%

Clc1ccc2c(c1)N=C(N1CCNCC1)c1ccccc1N2
inactive: Potency [1]

CCCC(=O)c1cc(O)c(O)cc1O
inactive: Potency [3]

COC(=O)c1cc(Cl)ccc1NS(=O)(=O)C(F)(F)F
inactive: Potency [3]

Fc1ccc(C(c2ccc(F)cc2)N2CCNCC2)cc1
inactive: outcome [4] | Potency [5] | Potency [1] | Potency [6] | Potency [3]

C[C@@H](C1=C(CCN(C)C)Cc2ccccc21)c1ccccn1
inactive: outcome [4] | Potency [5]

CCCN(CCC)C(=O)C(CCC(=O)OCCCN1CCN(CCOC(=O)Cc2c(C)n(C(=O)c3ccc(Cl)cc3)c3ccc(OC)cc23)CC1)NC(=O)c1ccccc1 (centres undefined)
inactive: outcome [4] | Potency [5]

Cc1nc2n(c(=O)c1CCN1CCC(C(=O)c3ccc(F)cc3)CC1)CCS2
inactive: outcome [4] | Potency [5] | Potency [1] | Potency [6] | max response [2] -14.5% | Potency [3]

O=C1CC(c2ccc(Cl)cc2)CC(=O)N1
inactive: outcome [4] | Potency [5] | Potency [1] | Potency [6] | max response [2] 1.98% | Potency [3]

CN(C)CCOC(c1ccccc1)c1ccc(Br)cc1 (centres undefined)
inactive: outcome [4] | Potency [5] | Potency [1]

CN1CCC(=C2c3ccccc3CCc3cccnc32)CC1
inactive: outcome [4] | Potency [5] | max response [2] 12.6% | Potency [3]

CC(C)C[C@@H]1[C@H](c2ccccc2)OC(=O)N1CCCN1CCCCCC1
inactive: outcome [4] | Potency [5] | Potency [1] | max response [2] -0.48%
active: Potency [6] 31.6 µM

OCc1c[nH]c2ccccc12
inactive: outcome [4] | Potency [5]

CCOc1c(N2CCOCC2)cnn(C)c1=O
inactive: outcome [4] | Potency [5]

CCOC(=O)N1CCC(Nc2ccc(Cl)cc2N)CC1
inactive: outcome [4] | Potency [5] | max response [2] -17.4%

Nc1c(NC/C=C\COc2cc(CN3CCCCC3)ccn2)c(=O)c1=O
inactive: outcome [4] | Potency [5]

COC(=O)c1c(Cl)c(Cl)c(C(=O)OC)c(Cl)c1Cl
inactive: outcome [4] | Potency [5] | Potency [1] | Potency [6] | max response [2] 10.1%

Cn1cc(S(C)=O)c(=O)c2ccc(F)cc21 (centres undefined)
inactive: outcome [4] | Potency [5]

OC(CCCN1CCCCC1)(c1ccccc1)c1ccccc1
inactive: outcome [4] | Potency [5] | Potency [7]

C[C@H](N)C(=O)N[C@@H](C)C(=O)NC1[C@H]2CN(c3nc4c(cc3F)c(=O)c(C(=O)O)cn4-c3ccc(F)cc3F)C[C@@H]12 (some centres undefined)
inactive: outcome [4] | Potency [5] | Potency [1] | max response [2] -5.88% | Potency [3]

CCOC(=O)c1ccc(O)c(O)c1
inactive: outcome [4] | Potency [5] | Potency [1] | max response [2] 4.88%

O=C(CCC1CCN(Cc2ccccc2)CC1)c1ccc2c(c1)NCCCC2
inactive: outcome [4] | Potency [5]

COC(=O)C1=C(C)NC(C)=C(C(=O)OCCc2ccc(N3CCN(C(c4ccccc4)c4ccccc4)CC3)cc2)C1c1cccc([N+](=O)[O-])c1 (centres undefined)
inactive: outcome [4] | Potency [5]

C[C@H]1C[C@H](O)c2ccsc2S1(=O)=O
inactive: outcome [4] | Potency [5] | Potency [1] | Potency [6] | Potency [3]

C=CCNc1nc(NCC=C)nc(N2CCN(C(c3ccc(F)cc3)c3ccc(F)cc3)CC2)n1
inactive: outcome [4] | Potency [5] | max response [2] 26.9% | Potency [3]

CCCC(=O)Nc1ccc(O)c(C(C)=O)c1
inactive: outcome [4] | Potency [5] | Potency [6] | max response [2] 11.5% | Potency [3]

CCOc1ncc(F)c(=O)[nH]1
inactive: outcome [4] | Potency [5] | Potency [1] | Potency [6] | Potency [3]

O=C1NC2CCCCN2C12CCN(CCCN1c3ccccc3CCc3ccc(Cl)cc31)CC2 (centres undefined)
inactive: outcome [4] | Potency [5]

CN(C)CCOC1=Cc2ccccc2Sc2ccc(Cl)cc21
inactive: outcome [4] | Potency [5]

Cc1[nH]cnc1-c1ccc(Cl)cc1
inactive: outcome [4] | Potency [5]

CC(CC1c2ccccc2CCc2ccccc21)CN(C)C (centres undefined)
inactive: outcome [4] | Potency [5] | Potency [1]

CC(C)OC(=O)c1cc2c(OCC(O)CNC(C)(C)C)cccc2[nH]1 (centres undefined)
inactive: outcome [4] | Potency [5] | Potency [1] | max response [2] -12.8% | Potency [3]

C/C(=C(/OCCOc1ccc(Cl)cc1)c1ccc(Cl)cc1Cl)n1ccnc1
inactive: outcome [4] | Potency [5]

COC(=O)[C@H]1[C@H]2C[C@@H]3c4[nH]c5cc(OC)ccc5c4CCN3C[C@H]2C[C@@H](OC(=O)/C=C/c2ccc(O)c(OC)c2)[C@@H]1OC
active: Potency [6] 20 µM
inactive: outcome [4] | Potency [5]

CC(C)=CCC/C(C)=C/CC/C(C)=C/CCC(=O)OC/C=C(\C)CCC=C(C)C
inactive: outcome [4] | Potency [5]

O=C(O)Cn1cnnn1
inactive: outcome [4] | Potency [5] | Potency [1] | Potency [6] | Potency [3]

CC(C(O)c1ccccc1)N(C)CCOC(c1ccccc1)c1ccccc1 (centres undefined)
inactive: outcome [4] | Potency [5] | max response [2] -4.6%
active: Potency [6] 31.6 µM

Cc1onc(-c2ccccc2)c1C(=O)Cl
inactive: outcome [4] | Potency [5] | Potency [1] | Potency [6] | Potency [3]
